# Reference: ChEMBL document CHEMBL2218924, “A broad activity screen in support of a chemogenomic map for kinase signalling research and drug discovery” (Biochem J, 2013)
# Tests used:
# [1] = biological target: T1, Protein kinase C epsilon type (Homo sapiens) (UniProt Q02156); conditions: at 1 µM
# T1 sequence (whole entry): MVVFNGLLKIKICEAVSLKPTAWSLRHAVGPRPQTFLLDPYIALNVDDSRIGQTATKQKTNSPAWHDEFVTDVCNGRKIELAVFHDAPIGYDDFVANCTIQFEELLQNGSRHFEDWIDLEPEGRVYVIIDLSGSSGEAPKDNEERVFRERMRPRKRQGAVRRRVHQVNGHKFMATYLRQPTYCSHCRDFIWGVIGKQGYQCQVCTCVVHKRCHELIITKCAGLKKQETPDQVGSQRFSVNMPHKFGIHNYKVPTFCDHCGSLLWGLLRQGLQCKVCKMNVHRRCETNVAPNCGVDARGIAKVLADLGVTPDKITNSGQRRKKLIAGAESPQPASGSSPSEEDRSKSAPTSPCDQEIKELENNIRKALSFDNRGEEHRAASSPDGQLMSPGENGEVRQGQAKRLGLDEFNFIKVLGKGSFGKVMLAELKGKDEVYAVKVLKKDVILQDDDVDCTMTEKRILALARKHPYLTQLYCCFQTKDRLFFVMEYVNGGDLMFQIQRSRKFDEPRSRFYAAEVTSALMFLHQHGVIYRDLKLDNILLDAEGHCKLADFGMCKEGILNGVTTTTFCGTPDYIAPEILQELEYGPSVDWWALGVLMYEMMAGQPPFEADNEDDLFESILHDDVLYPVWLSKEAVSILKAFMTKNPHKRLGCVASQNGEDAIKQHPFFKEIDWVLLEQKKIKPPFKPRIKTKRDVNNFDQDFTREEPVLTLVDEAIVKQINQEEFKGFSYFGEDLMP
# [2] = biological target: T1, Protein kinase C epsilon type (Homo sapiens); conditions: at 10 µM
SMILES,residual activity [1] [%],residual activity [2] [%]
Cc1nc2cc3nc(-c4cccs4)cnc3cc2n1C,104,89
CO[C@@H]1[C@H](N(C)C(=O)c2ccccc2)C[C@H]2O[C@]1(C)n1c3ccccc3c3c4c(c5c6ccccc6n2c5c31)C(=O)NC4,42,14
Cc1cncc2cccc(S(=O)(=O)N3CCCN(C(=O)CN)C[C@H]3C)c12,58,23
CN(C)c1ccc(/C=C2\C(=O)Nc3ccccc32)cc1,120,121
COc1cccc(-c2cc(=O)c3ccccc3o2)c1N,106,100
CCOc1cc2ncnc(Nc3cccc(Br)c3)c2cc1OCC,84,100
Oc1c2ccccc2c2c3c(cccc13)N=N2,101,84
c1ccc2c(-c3ccncc3)c[nH]c2c1,73,55
Oc1ccc(Nc2nc(-c3ccc(Cl)cc3)cs2)cc1,115,112
CC(=O)O/N=C1\C(=C2\C(=O)Nc3cc(Br)ccc32)Nc2ccccc21,107,93
O=C(Nc1cccc(Nc2cc(Nc3cccc(C(F)(F)F)c3)ncn2)c1)C1CC1,90,97
COc1cc2ncnc(Nc3ccc(O)c(Br)c3)c2cc1OC,89,83
Oc1ccc(-c2nc(-c3ccc(F)cc3)c(-c3ccncc3)[nH]2)cc1,122,99
Ic1cccc(CSc2nnc(-c3ccncc3)o2)c1,88,88
Cn1cnc2cc3c(Nc4cccc(Br)c4)ncnc3cc21,86,95
Cn1cc(/C=C2\C(=O)Nc3ccc(S(N)(=O)=O)cc32)c2ccccc21,90,100
COc1ccc(OC)c2c(=S)c3ccccc3[nH]c12,98,109
c1ccc(-c2n[nH]cc2-c2ccnc3ccccc23)nc1,74,89
NC(=O)c1ccc2[nH]c(-c3ccc(Oc4ccc(Cl)cc4)cc3)nc2c1,95,85
Nc1ccc2ncnc(NCCc3ccc(Oc4ccccc4)cc3)c2c1,119,126
COc1cc2ncnc(Nc3ccc(Oc4ccccc4)cc3)c2cc1OC,85,89
c1ccc(-c2n[nH]c3c2oc2ccccc23)cc1,97,88

SMILES,residual activity [1] [%],residual activity [2] [%]
CO[C@H]1[C@@H](OC)C[C@H](C)[C@@H](OC)C2=CC(=O)C=C(NC(=O)/C(C)=C/C=C/[C@H](OC)[C@@H](OC(N)=O)/C(C)=C/[C@@H]1C)C2=O,100,102
CC(C)n1cnc2c(NCc3ccccc3)nc(NCCCO)nc21,91,103
Nc1cccc(-c2cc3c(Oc4cccc(O)c4)ncnc3[nH]2)c1,120,98
O=[N+]([O-])c1ccc(-c2nc(-c3ccc(F)cc3)c(-c3ccncc3)[nH]2)cc1,106,99
COc1ccc(CNc2nc(N(CCO)CCO)nc3c2ncn3C(C)C)cc1,115,105
O=C1Nc2ccccc2/C1=C1/Nc2ccccc2/C1=N\OCCC(O)CO (stereo not drawn),95,82
CNc1cc2c(Nc3cccc(Br)c3)ncnc2cn1,96,99
O=C1Nc2cc(Br)ccc2/C1=C1/Nc2ccccc2/C1=N\O,107,91
CCC(=O)Nc1ccc2ncnc(Nc3cccc(Br)c3)c2c1,79,110
COc1cc2ncnc(Nc3ccc(NC(=O)c4ccccc4)cc3)c2cc1OC,93,–
Nc1n[nH]c2nnc(-c3c(-c4ccccc4)nn4ccccc34)cc12,101,41
Oc1n[nH]c2nnc(-c3c(-c4ccccc4)nn4ccccc34)cc12,97,98
COc1ccc(S(=O)(=O)N(CCO)c2ccccc2CN(C)C/C=C/c2ccc(Cl)cc2)cc1,106,93
O=C1c2ccccc2-[n+]2ccc3c([nH]c4ccccc43)c21,93,94
Cc1ccc(NC2=CC(=O)c3sc(C)nc3C2=O)cc1,87,94
O=c1c2ccccc2[nH]c(=S)n1CCN1CCC(=C(c2ccc(F)cc2)c2ccc(F)cc2)CC1,91,93
Cc1cc2ncc(-c3ccccc3)nc2cc1C,–,100
N#CC(C#N)=C(N)/C(C#N)=C/c1ccc(O)cc1,95,89
CC#CC(=O)Nc1cc2c(Nc3ccc(F)c(Cl)c3)ncnc2cn1,90,94
O=Nc1c(-c2c(O)[nH]c3ccccc23)[nH]c2ccccc12,106,91
O=C1NC(=O)c2c1c1c3ccccc3[nH]c1c1[nH]c3cc(Br)ccc3c21,94,102
N#C/C(=C(\N)Sc1ccc(N)cc1)c1ccccc1C(F)(F)F,100,106

SMILES,residual activity [1] [%],residual activity [2] [%]
Cn1nc2c3c(cccc31)C(=O)c1ccccc1-2,106,98
O=c1cc(-c2cccc3c2Sc2ccccc2S3)oc(N2CCOCC2)c1,91,94
C[C@@H](N)[C@H]1CC[C@H](C(=O)Nc2ccncc2)CC1,71,31
Cc1cccc(-c2[nH]c(C(C)(C)C)nc2-c2ccc3c(c2)OCO3)n1,80,91
CCN(CC)CCCCN1c2ccccc2Oc2ccc(Cl)cc21,84,99
N#Cc1cnc2cnc(NCc3cccnc3)cc2c1Nc1ccc(F)c(Cl)c1,81,42
O=C1NC(=O)c2cc(Nc3ccc(F)cc3)c(Nc3ccc(F)cc3)cc21,67,73
O=C(O)c1ccc2c3c1cccc3c(=O)n1c3ccccc3nc21,112,109
CCN(CC)C(=O)c1ccc(Nc2nc(OCC3CCCCC3)c3nc[nH]c3n2)cc1,80,69
CO[C@H]1C[C@@H]2CC[C@@H](C)[C@@](O)(O2)C(=O)C(=O)N2CCCC[C@H]2C(=O)O[C@H]([C@H](C)C[C@@H]2CC[C@@H](O)[C@H](OC)C2)CC(=O)[C@H](C)/C=C(\C)[C@@H](O)[C@@H](OC)C(=O)[C@H](C)C[C@H](C)/C=C/C=C/C=C/1C,81,82
Nc1nc(Nc2ccc(S(N)(=O)=O)cc2)nn1C(=S)Nc1c(F)cccc1F,30,8
Cc1ccc(S(=O)(=O)/C=C/C#N)cc1,101,92
CC(=O)c1ccc(N2CCOCC2)cc1O,91,82
COc1cc2ncnc(N3CCN(C(=O)Nc4ccc(Oc5ccccc5)cc4)CC3)c2cc1OC,96,90
O=C(Nc1cccc(Nc2nccc(Nc3cccc(C(F)(F)F)c3)n2)c1)C1CC1,95,80
CC(C)n1cnc2/c(=N/c3cccc(Cl)c3)nc(NCCO)[nH]c21,75,92
O=C1NC(=O)/C(=C\c2ccc3nccnc3c2)S1,105,95
COc1ccc(C(=O)Nc2sc3c(c2C(N)=O)CCCC3)cc1OC,89,96
CC[n+]1c(/C=C/N(C)c2ccccc2)n(-c2ccccc2)c2ccc(-c3nc4ccccc4s3)cc21,101,107
O=C1NC(=O)/C(=C/c2ccc3c(c2)OC(F)(F)O3)S1,106,99
Cc1nc(-c2ccccc2)c(-c2ccncc2)o1,108,108
